# Experimental data: PubChem BioAssay (NCI)
# “And” between values parts separate entries of the source, which are not always exact repeats. Equal values may be shown once. Compounds without any hit were thinned out: in the full panel of roughly 83,000, 20% have a hit.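 Treatment: one concentration, 48 hours, 96-well format. Scoring: percent growth, with anything below 10 considered active.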 The source made the active and inactive calls.
# Tested on: SK-OV-3 ovarian
# Test: NCI-60 one-dose screen, 48 h (100 = growth as untreated, 0 = no growth, -100 = all killed)
# Details: 10 µM unless noted
row,SMILES,growth
1,CS(=O)(=O)c1nsc(N)n1,95.4% (inactive)
2,CCCC(=O)OCC(COC(=O)CCC)OC(=O)CCC,103% (inactive)
3,S=c1nc[nH]c2nc[nH]c12,36.2% (inactive)
4,Cc1ccc(C(=O)c2ccc(C)cc2)cc1,101% (inactive) and 107% (inactive)
5,Cc1cc2nc3ccc(=[N+](C)C)cc-3sc2cc1N,8.62% (active) and 45.8% (inactive)
6,O=C1c2ccccc2C(c2ccccc2)C1c1ccccc1 (stereo not drawn),93.5% (inactive)
7,COC(=O)CCOc1ccccc1,106% (inactive)
8,CC(C)(C(=O)c1cccnc1)c1cccnc1,109% (inactive) and 115% (inactive)
9,N#CC1c2ccccc2C=CN1C(=O)c1ccccc1 (stereo not drawn),120% (inactive) and 128% (inactive)
10,OCCS,101% (inactive)
11,Cc1ccc2cccc([N+](=O)[O-])c2n1,102% (inactive) and 100% (inactive)
12,CCN(C)c1ccccc1,89.6% (inactive)
13,CCCC(=O)Oc1ccc(CC)cc1,103% (inactive)
14,O=[N+]([O-])c1ccc(NC2CCCCC2)nc1,108% (inactive)
15,O=C1C(=O)c2ccccc2C(O)=C1CC=C(Cl)Cl,73.9% (inactive) and 58.4% (inactive)
16,CC1=CC(=O)c2cccc(NC3=NCCO3)c21,103% (inactive)
17,COc1ccc2nccc(Cl)c2c1,111% (inactive)
18,CCc1ccc(OC(=O)CCl)cc1,112% (inactive)
19,CC(=O)Oc1cc(C(C)C)c(OCCN(C)C)cc1C,115% (inactive) and 101% (inactive)

row,SMILES,growth
1,O=C(O)c1cccc(Br)c1,104% (inactive) and 106% (inactive)
2,CC1(C)CC(=O)NC1=O,104% (inactive)
3,OCCSc1ccc(Cl)cc1,112% (inactive) and 86.9% (inactive)
4,COc1ccc(S(=O)(=O)c2ccc(F)cc2)cc1,108% (inactive)
5,COc1ccccc1OCC(O)CO (stereo not drawn),106% (inactive) and 121% (inactive)
6,Cc1ccc(NC(=S)N/C=C(\c2ccccc2)S(=O)Cc2ccccc2)c(C)c1 (stereo not drawn),100% (inactive)
7,O=[N+]([O-])c1ccc(NC(c2ccccc2)c2ccc3cccnc3c2O)cc1 (stereo not drawn),34.9% (inactive)
8,CN1C2C=CC(=O)C1C1C(=O)N(c3ccccc3)C(=O)C12 (stereo not drawn),105% (inactive)
9,Cc1cc(-c2ccc(N=Nc3c(C)nn(-c4ccc(S(=O)(=O)O)cc4)c3O)c(C)c2)ccc1N=Nc1ccc(O)c(C(=O)O)c1,96.9% (inactive)
10,CCOCCC(=O)O,102% (inactive)
11,O=c1[nH]nnc2cc(Cl)ccc12,114% (inactive) and 117% (inactive)
12,NC(=O)Cc1nc(O)cc(=O)[nH]1,89.7% (inactive)
13,CC1OS(=O)OC1C (stereo not drawn),99.6% (inactive) and 118% (inactive)
14,NNC(=O)Nc1ccccc1,105% (inactive)
15,COC(=O)c1ccccc1Cl,105% (inactive)
16,CCCCC/C(C)=N\NC(N)=S,98.9% (inactive)
17,COCCNC(C)=O,102% (inactive)
18,Nc1nc(-c2ccccn2)cc(-c2cc(-c3ccccn3)nc(N)n2)n1,119% (inactive)

# Tested on: IGROV1 ovarian
# Test: as above
# Details: 10 µM unless noted
row,SMILES,growth
1,CS(=O)(=O)c1nsc(N)n1,101% (inactive)
2,CCCC(=O)OCC(COC(=O)CCC)OC(=O)CCC,105% (inactive)
3,Cc1ccc(C(=O)c2ccc(C)cc2)cc1,86.3% (inactive) and 99% (inactive)
4,Cc1cc2nc3ccc(=[N+](C)C)cc-3sc2cc1N,-55.6% (active) and 10.3% (inactive)
5,O=C1c2ccccc2C(c2ccccc2)C1c1ccccc1 (stereo not drawn),91.1% (inactive)
6,COC(=O)CCOc1ccccc1,68.9% (inactive)
7,CC(C)(C(=O)c1cccnc1)c1cccnc1,107% (inactive) and 103% (inactive)
8,N#CC1c2ccccc2C=CN1C(=O)c1ccccc1 (stereo not drawn),101% (inactive) and 73.9% (inactive)
9,OCCS,110% (inactive)
10,Cc1ccc2cccc([N+](=O)[O-])c2n1,109% (inactive) and 114% (inactive)
11,CCN(C)c1ccccc1,113% (inactive)
12,CCCC(=O)Oc1ccc(CC)cc1,104% (inactive)
13,O=[N+]([O-])c1ccc(NC2CCCCC2)nc1,116% (inactive) and 104% (inactive)
14,O=C1C(=O)c2ccccc2C(O)=C1CC=C(Cl)Cl,42.7% (inactive)
15,CC1=CC(=O)c2cccc(NC3=NCCO3)c21,104% (inactive)
16,COc1ccc2nccc(Cl)c2c1,105% (inactive)
17,CCc1ccc(OC(=O)CCl)cc1,108% (inactive)
18,CC(=O)Oc1cc(C(C)C)c(OCCN(C)C)cc1C,110% (inactive) and 112% (inactive)

row,SMILES,growth
1,O=C(O)c1cccc(Br)c1,105% (inactive) and 104% (inactive)
2,CC1(C)CC(=O)NC1=O,110% (inactive)
3,OCCSc1ccc(Cl)cc1,109% (inactive) and 93.6% (inactive)
4,COc1ccc(S(=O)(=O)c2ccc(F)cc2)cc1,120% (inactive)
5,COc1ccccc1OCC(O)CO (stereo not drawn),123% (inactive) and 114% (inactive)
6,Cc1ccc(NC(=S)N/C=C(\c2ccccc2)S(=O)Cc2ccccc2)c(C)c1 (stereo not drawn),112% (inactive)
7,O=[N+]([O-])c1ccc(NC(c2ccccc2)c2ccc3cccnc3c2O)cc1 (stereo not drawn),10.9% (inactive)
8,CN1C2C=CC(=O)C1C1C(=O)N(c3ccccc3)C(=O)C12 (stereo not drawn),-9.22% (active)
9,Cc1cc(-c2ccc(N=Nc3c(C)nn(-c4ccc(S(=O)(=O)O)cc4)c3O)c(C)c2)ccc1N=Nc1ccc(O)c(C(=O)O)c1,-9.24% (active)
10,CCOCCC(=O)O,114% (inactive)
11,O=c1[nH]nnc2cc(Cl)ccc12,104% (inactive) and 116% (inactive)
12,NC(=O)Cc1nc(O)cc(=O)[nH]1,109% (inactive)
13,CC1OS(=O)OC1C (stereo not drawn),105% (inactive)
14,NNC(=O)Nc1ccccc1,102% (inactive)
15,COC(=O)c1ccccc1Cl,105% (inactive)
16,CCCCC/C(C)=N\NC(N)=S,89.7% (inactive)
17,COCCNC(C)=O,106% (inactive)
18,Nc1nc(-c2ccccn2)cc(-c2cc(-c3ccccn3)nc(N)n2)n1,108% (inactive)
